Most compounds without a hit are left out; they make up all but 11% or so of the library.
PNC assembly inh: perinucleolar compartment assembly inhibition | 140,000 tested, 3.1% active | AID 2417 | PC3M PTB-GFP, PNC prevalence imaging, 16 h; hits give low values | activity change (PNC), negative = inhibition, % at 10 µM;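 active = readout at or below -70, meaning at least 70% loss of cells showing the perinucleolar compartment, a nuclear body marking cancer cells; inconclusive = readout between -30 and a set limit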;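 note: plate controls were DMSO wells for no effect and camptothecin positive control wells for full effect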
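Compounds are pinned in duplicate onto adhered PC3M cells stably expressing GFP-tagged PTB and incubated 16 h at 37 C. Cells are then fixed, nuclei stained with Hoechst, and PNC-positive cells counted.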
HPGD inh: inhibitors of human 15-hydroxyprostaglandin dehydrogenase (HPGD); 150,000 tested, 4.3% active; purified HPGD, NADH fluorescence kinetic, PGE2 substrate; Potency, µM, inactives show top-dose activity change, negative = inhibition, hits mostly inhibitors; note: potency is the fitted concentration of half-maximal effect
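20 nM HPGD preincubated 15 min at room temperature with compound in 50 mM Tris-HCl pH 8, 0.01% Tween 20. Started with 1 mM NAD+ and 30 uM prostaglandin E2; NADH fluorescence (360/450 nm) read 5 times over 30-s intervals, last minus first.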
ALDH1A1 inh: blocks purified human ALDH1A1 activity. 220,000 tested, 7.3% active. Purified ALDH1A1, NADH fluorescence, propionaldehyde substrate. Potency, µM (doses to about 75.3 µM), for the others: at the top dose activity, negative = inhibition, actives largely listed as inhibitors. P00352;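 note: potency is the fitted concentration of half-maximal effect; plate controls were no enzyme wells and a reference inhibitor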
Target sequence (P00352 whole entry, looked up): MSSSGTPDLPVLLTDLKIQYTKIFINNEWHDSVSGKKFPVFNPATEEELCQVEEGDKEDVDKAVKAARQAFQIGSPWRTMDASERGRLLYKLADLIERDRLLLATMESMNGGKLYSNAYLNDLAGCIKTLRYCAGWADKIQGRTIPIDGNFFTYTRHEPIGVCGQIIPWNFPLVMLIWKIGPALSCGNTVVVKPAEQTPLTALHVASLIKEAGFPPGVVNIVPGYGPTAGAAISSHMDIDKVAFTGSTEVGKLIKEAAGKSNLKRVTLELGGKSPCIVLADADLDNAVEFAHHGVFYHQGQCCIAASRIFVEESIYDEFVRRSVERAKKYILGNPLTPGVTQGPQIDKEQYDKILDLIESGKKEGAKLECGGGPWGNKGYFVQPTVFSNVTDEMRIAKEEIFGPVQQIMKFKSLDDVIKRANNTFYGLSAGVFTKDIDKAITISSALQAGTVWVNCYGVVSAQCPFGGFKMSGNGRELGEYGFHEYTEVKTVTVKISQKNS
* marks the source's active call; other numbers are inactive results; ? = inconclusive; · = no result shown; ! = a repeat was not active; [ ] = dose if it differs, or a comment. Unless noted, calls come from the whole dose curve; as a rule, active = well fitted inhibition curve with a large enough effect (not every such curve was filed as active); inconclusive = small, poorly fitted or top-dose-only effect, or another doubt; inactive = no such curve, though single readings can be large or run the other way. Unless noted, % is set by controls: 0 for no effect and ±100 for the full control effect.

SMILES	PNC assembly inh	HPGD inh	ALDH1A1 inh
O=C(O)CCn1cc(C=C2C(=O)NC(=S)NC2=O)c(-c2ccccc2)n1	·	·	1.12µM*
CCCCCC1C(=O)O[C@H](C)[C@@H](NC(=O)c2cccc(NC=O)c2O)C(=O)OC(C)C1OC(=O)CC(C)C (some centres undefined)	·	?	5.8%
Clc1ccc(C(Cl)(Cl)Cl)cc1Cl	·	0.9%	0.4%
O=c1c2ccccc2nc(-c2ccoc2)n1-c1ccccc1Cl	12.2	-19.5%	15.8µM*
S=C(c1ccc(Cl)cc1)N1CCOCC1	21.8	22.4µM*	?
CC/C=C\C/C=C\C/C=C\C/C=C\C/C=C\CCCC(N)=O	·	-7.5%	-7.4%
C=C(C)C(=O)CP(=O)(OCC)OCC	·	-7.4%	-5.5%
COc1ccc(N(CC(=O)Nc2cccc(SC)c2)S(C)(=O)=O)cc1Cl	?	?	14.1µM*
NCCc1c[nH]c2ccc(OC(=O)C(=O)O)cc12	·	-12.9%	-15.8%[13.5 µM]
CCN(CC)CCN=Cc1c(O)n(CCC2=CCCCC2)c(=O)[nH]c1=O	37.9	-6.2%	?
Cc1ccc(S(=O)(=O)N[C@@H](CCCCN)C(=O)CCl)cc1	·	?	8.91µM*
CC(=O)c1cccc(NC2=NCC(C)S2)c1 (centres undefined)	?	14.1µM*	-5.6%
CCC(C)C1N=C(c2ccccc2)c2cc(Cl)ccc2N(CC(=O)NCc2ccco2)C1=O (centres undefined)	4.3	-3.2%	0.3%
CCNC(C)Cc1cccc(C(F)(F)F)c1 (centres undefined)	·	-2.1%	0.3%
NC(=S)c1cn(C2OC(CO)C(O)C2O)c2ncnc(N)c12 (centres undefined)	·	·	7.94µM*
O.O.[NH-]C1(C(=O)O)CCCC1.[NH-]C1(C(=O)O)CCCC1.[Ni+2]	·	-7.5%	-5.5%[13.5 µM]
Cc1cccc(C)c1O	·	-1.8%	?
Cc1ccc(O)c(C(=O)c2cc(C(=O)NCc3ccccc3)c(=O)n(Cc3ccccc3)c2)c1	202.9	-29.3%	?
c1cc2c(c(NC3=NCCN3)c1)CCCC2	·	-1.1%	14.1%[13.5 µM]
CCOP(=S)(OCC)Oc1cc(C)oc(=O)c1	·	·	7.94µM*
C[C@H](NC(C)(C)C)C(=O)c1cccc(Cl)c1	·	-3.3%	?
O=C1NC(=O)N(Cc2ccco2)C(=O)/C1=C\c1cccn1CCOc1ccc(Cl)cc1	-10.7	-21.8%	-3.5%
C[C@H]1CCCC(=O)CCC/C=C/c2cc(O)cc(O)c2C(=O)O1	?	14.1µM*!	14.1µM*
O=C(O)c1cc2ccccc2oc1=O	26.0	-5.8%	2.8%
O=C(O)[C@H]1C[C@@H]1[C@H](NP(=O)(c1ccccc1)c1ccccc1)c1ccccc1	-82.3*	-3.8%	-9.2%
SMILES	PNC assembly inh	HPGD inh	ALDH1A1 inh
C=CCN1C(=O)NC(=O)/C(=C/c2cc3c4c(c2)CCCN4CCC3)C1=O	?	14.1µM*	0.891µM*
O=C(Cl)c1ccccc1F	·	-13.8%	?
O=P(NS(=O)(=O)c1ccc(Cl)cc1)(Oc1ccccc1)Oc1ccccc1	-100.0*	-13.9%	-1.6%
NC(=O)c1ncn([C@H]2O[C@@H](CO)[C@@H](O)[C@@H]2O)n1	·	-3.6%	-4.9%[20.9 µM]
COc1ccccc1N1C(=O)NC(=O)/C(=C\c2cnn(-c3ccccc3)c2)C1=O	·	·	8.91µM*
CC(=O)N1CC2CC(C1)c1cccc(=O)n1C2 (centres undefined)	·	0.4%	-1.1%
O=[N+]([O-])c1ccc(N2CCNCC2)cc1NCc1ccco1	-6.4	-18.9%	28.2µM*
CC(=O)N1CCN(c2ccc(OCC3CO[C@@](Cn4ccnc4)(c4ccc(Cl)cc4Cl)O3)cc2)CC1 (some centres undefined)	·	-1.9%	-0.3%
c1ccc2sc(C3(NCC4CC4)CCCCC3)cc2c1	·	·	4.7%
COc1cc2c3cc1Oc1c(O)c(OC)cc4c1[C@@H](Cc1ccc(cc1)Oc1cc(ccc1O)C[C@H]3N(C)CC2)N(C)CC4	·	-9.0%	-4.6%[13.5 µM]
CN1CCN(c2ccc([N+](=O)[O-])c(NCc3ccco3)c2)CC1	57.1	-19.1%	3.0%
C[C@]12CCC3C(CC[C@]4(O)C[C@@H](O)CC[C@]34C=O)[C@@]1(O)CC[C@@H]2C1=CC(=O)OC1 (some centres undefined)	·	-1.9%	-8.6%
CNC(=O)OCC[N+](C)(C)C	·	-8.4%	-3.9%
CCOC(=O)c1c(/N=C/c2c(O)n(-c3cccc(C)c3)c(=O)[nH]c2=O)sc2c1CCCC2	?	-22.3%	?
COc1cccc(CCNCc2c(F)cccc2F)c1	·	·	10µM*
CCn1cc(C(=O)N2CCOCC2)c2ccccc21	·	·	8.0%
CCOP(=O)(OCC)Oc1cc(C)c(N(C)C)c(C)c1	·	·	-2.4%
CCOC(=O)c1sc(/N=C/c2c(O)n(-c3ccccc3)c(=O)[nH]c2=O)c(C#N)c1C	15.5	25.1µM*	11.2µM*
NC(=O)c1ncn([C@@H]2O[C@H](CO)[C@@H](O)[C@H]2O)n1	-24.0	-4.0%	25.1µM*!
C(#CCN1CCOCC1)COC/C=C/c1ccccc1	?	-10.1%	5.9%
NC[C@@H](CC(=O)O)c1ccc(Cl)cc1	·	-5.0%	12.1%
NNC(N)=S	·	-4.4%	?
ClCCl	·	-7.0%	?
C=C(Cl)Cl	·	-4.5%	-5.5%
CCN(CCCNS(=O)(=O)c1ccc2c(c1)oc(=O)n2C)c1cccc(C)c1	-8.0	?	?
SMILES	PNC assembly inh	HPGD inh	ALDH1A1 inh
Cc1ccc(NC(=O)CSc2nnc([C@@H](N)Cc3c[nH]c4ccccc34)o2)c(C)c1	-19.8	?	25.1µM*
CSC(=S)NCc1c[nH]c2ccccc12	·	-14.9%	-3.2%
CC1Cc2c(cnc3c2CN(C)CC3)CO1 (centres undefined)	·	·	-1.7%[13.5 µM]
OC[P+](CO)(CO)CO	·	-13.9%	17.9%
O=C1NC(=O)N(Cc2ccccc2)C(=O)/C1=C/c1cnn(-c2ccccc2)c1	·	·	10µM*
Cc1cc(Cl)ccc1C(=O)C1CCCN(Cc2ccon2)C1 (centres undefined)	·	·	-3.5%
CNCC/C=C\c1cccnc1	·	-6.0%	1.5%
CNCCc1cnc[nH]1	·	-5.1%	-6.0%
NCCc1ccc(S(=O)(=O)O)cc1[N+](=O)[O-]	·	-5.5%	0.1%[13.5 µM]
Clc1ccc(C2=CCC[C@H]3CC[C@@H]2N3)cn1	·	-14.1%	10µM*
CCCCCn1c(SCCCC)nc2c1c(=O)[nH]c(=O)n2C	4.9	14.1µM*	20µM*

Source: PubChem (National Center for Advancing Translational Sciences (NCATS))
